The source of these data is PubChem BioAssay (Tox21).

Assay [1] is described as follows: qHTS assay for small molecule agonists of the p53 signaling pathway (AID 651631; calls by dose curve; also: nearly all actives have a fitted effect of over 15% in size; also: potency is read from the fitted curve at half-maximal effect). The method, boiled down:
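HCT-116 cells carrying a stable p53 response element–beta-lactamase reporter were plated, rested 5 h at 37 °C, then exposed to compound in DMSO for 16 h at 37 °C; reporter activity was read as FRET substrate fluorescence after 2 h at room temperature.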

A short description of assay [2]: qHTS assay for small molecules that induce genotoxicity in human embryonic kidney cells expressing luciferase-tagged ATAD5 (AID 651632). Also: nearly all actives have a fitted effect of over 15% in size. The method, boiled down:
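Luminescence read-out: after 16 hr compound exposure at 37C, ATAD5-luciferase HEK293T cells received Amplite, 30 min RT, then CCD imaging. A rise in signal marks genotoxic stress.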

The nature of assay [3]: qHTS assay for small molecule agonists of the p53 signaling pathway - cell viability (AID 651633; calls by dose curve; also: nearly all actives have a fitted effect of over 30% in size; also: potency is read from the fitted curve at half-maximal effect). The method, boiled down:
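p53RE-bla cells, seeded at 4,000 per well and rested 5 h at 37 C/5% CO2, received compounds in DMSO for 16 h at 37 C. CellTiter-Glo was then added, and luminescence was read after 30 min at room temperature to gauge cytotoxicity.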

A short description of assay [4]: qHTS assay for small molecules that induce genotoxicity in human embryonic kidney cells expressing luciferase-tagged ATAD5 - cell viability (AID 651634; calls by dose curve; also: nearly all actives have a fitted effect of over 25% in size). The method in brief:
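HEK293T ATAD5-luc cells, 2,000/well; compound 15.5 hr, 37C/5% CO2; CellTiter-Fluor 30 min, 37C; fluorescence read.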

The nature of assay [5]: qHTS assay for small molecule disruptors of the mitochondrial membrane potential - cell viability (AID 720634; calls by dose curve;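 also: human HepG2 liver cancer cells; nearly all actives have a fitted effect of over 20% in size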). The method in brief:
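Luminescence from CellTiter-Glo (ATP content) gave viability in HepG2 cells, read in the same wells as the MMP dye assay after 1 hr compound exposure at 37 C.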

Assay [6] can be described thus: qHTS assay for small molecule disruptors of the mitochondrial membrane potential (AID 720635). Also: potency is read from the fitted curve at half-maximal effect. The method in brief: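 HepG2 cells (2,000/well) attached overnight at 37C, then took compound for 1 hr at 37C, 5% CO2. Mito-MPS dye was added for 30 min; fluorescence was read at 490/535 nm (monomers) and 540/590 nm (aggregates).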
A short description of assay [7]: qHTS assay to test for compound auto fluorescence at 590 nm (red) in HepG2 cells (AID 720674). The method, boiled down: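 Intrinsic compound fluorescence in the red window (Ex/Em 540/590 nm) is measured in attached HepG2 cells exposed for 1 hr, DMSO vehicle as baseline, benchmarked to Rose Bengal sodium.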
Assay [8] can be described thus: qHTS assay to test for compound auto fluorescence at 535 nm (green) in HepG2 cells (AID 720675).
The nature of assay [9]: qHTS assay to test for compound auto fluorescence at 460 nm (blue) in HEK293 cells (AID 720678). The method in brief:
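Measured: blue fluorescence (Ex 405/Em 460 nm) of compound-treated HEK293 cells, incubated overnight at 37C with 5% CO2 and scaled to triamterene equivalents.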

Assay [10] in a line: qHTS assay to test for compound auto fluorescence at 590 nm (red) in HEK293 cells (AID 720679). The method, boiled down:
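Using HEK293 cells at 2,000 per well, the screen added 23 nL of each compound after cell attachment and incubated overnight (37C, 5% CO2). The plate reader then captured red-label fluorescence, Ex/Em 540/590nm.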

Assay [11] in a line: qHTS assay to test for compound auto fluorescence at 535 nm (green) in HEK293 cells (AID 720680).
The nature of assay [12]: qHTS assay to test for compound auto fluorescence at 460 nm (blue) in HEK293 cell free culture (AID 720681). The method in brief:
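Test compounds were pinned into cell-free culture medium (DMEM with 10% FBS) and fluorescence was read directly at Ex/Em 405/460 nm. Signals were expressed as fluorescence equivalents of triamterene, with DMSO vehicle as control.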

Assay [13] in a line: qHTS assay to test for compound auto fluorescence at 535 nm (green) in HEK293 cell free culture (AID 720682). The method, boiled down: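 Read-out: 485/535 nm fluorescence intensity, calibrated against fluorescein. Medium only (DMEM + 10% FBS, no cells); test compound or DMSO vehicle added by pintool before plate reading.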
Assay [14] in a line: qHTS assay to test for compound auto fluorescence at 590 nm (red) in HEK293 cell free culture (AID 720683). The method in brief:
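Tox21 10K library compounds were pinned into cell-free DMEM with 10% FBS and fluorescence was read at excitation 540 nm. Activity is expressed as Rose Bengal sodium equivalency.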

A short description of assay [15]: qHTS assay to test for compound auto fluorescence at 590 nm (red) in HepG2 cell free culture (AID 720684). The method, boiled down:
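Readout: intrinsic compound fluorescence at 590 nm emission after 540 nm excitation, scaled to Rose Bengal sodium. Matrix was cell-free MEM with 10% FBS; DMSO vehicle wells served as control.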

The nature of assay [16]: qHTS assay to test for compound auto fluorescence at 460 nm (blue) in HepG2 cell free culture (AID 720685). The method in brief:
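Cell-free plates of MEM plus 10% FBS received 23 nL compound or DMSO vehicle; blue-channel (405/460 nm) intensity scored against triamterene as reference fluorophore.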

The nature of assay [17]: qHTS assay to test for compound auto fluorescence at 535 nm (green) in HepG2 cell free culture (AID 720686).
The nature of assay [18]: qHTS assay to test for compound auto fluorescence at 460 nm (blue) in HepG2 cells (AID 720687). The method in brief:
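Cells (2,000/well in MEM with 10% FBS) attached overnight at 37 C, then were exposed to compound or DMSO for 1 hr at 37 C, 5% CO2. Fluorescence read at Ex/Em 405/460 nm, expressed as triamterene-equivalent signal.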

For assay [19], the target named is Glucocorticoid receptor (Homo sapiens) (UniProt P04150). Put plainly: qHTS assay to identify small molecule agonists of the glucocorticoid receptor (GR) signaling pathway (AID 720691; active = well fitted activation curve with a large enough effect in the signal ratio in the repeat runs, not every such curve was filed as active; the % refers to the signal ratio). The following applies: GR-bla HeLa, beta-lactamase reporter ratio, 18 h; activation: at 62.4 µM (top of the series). The method, boiled down:
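HeLa GR-bla reporter line; cells pre-incubated 4 h, compound in DMSO 18 h at 37 C; LiveBLAzer B/G FRET substrate 2 h RT; fluorescence intensity read-out.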

“And” between values parts separate entries of the source, which are not always exact repeats. Equal entries are not always repeated. Inconclusive results are not listed. The source made the active and inactive calls. Unless noted, calls follow the shape of the dose curve; as a rule, active = well fitted curve in the direction sought with a large enough effect in the repeat runs; inconclusive = weak or mixed curves; inactive = no such curve, though single readings can be large; an effect the other way counts as inactive or inconclusive.

Chain of Glucocorticoid receptor (Homo sapiens) (P04150 whole entry, looked up): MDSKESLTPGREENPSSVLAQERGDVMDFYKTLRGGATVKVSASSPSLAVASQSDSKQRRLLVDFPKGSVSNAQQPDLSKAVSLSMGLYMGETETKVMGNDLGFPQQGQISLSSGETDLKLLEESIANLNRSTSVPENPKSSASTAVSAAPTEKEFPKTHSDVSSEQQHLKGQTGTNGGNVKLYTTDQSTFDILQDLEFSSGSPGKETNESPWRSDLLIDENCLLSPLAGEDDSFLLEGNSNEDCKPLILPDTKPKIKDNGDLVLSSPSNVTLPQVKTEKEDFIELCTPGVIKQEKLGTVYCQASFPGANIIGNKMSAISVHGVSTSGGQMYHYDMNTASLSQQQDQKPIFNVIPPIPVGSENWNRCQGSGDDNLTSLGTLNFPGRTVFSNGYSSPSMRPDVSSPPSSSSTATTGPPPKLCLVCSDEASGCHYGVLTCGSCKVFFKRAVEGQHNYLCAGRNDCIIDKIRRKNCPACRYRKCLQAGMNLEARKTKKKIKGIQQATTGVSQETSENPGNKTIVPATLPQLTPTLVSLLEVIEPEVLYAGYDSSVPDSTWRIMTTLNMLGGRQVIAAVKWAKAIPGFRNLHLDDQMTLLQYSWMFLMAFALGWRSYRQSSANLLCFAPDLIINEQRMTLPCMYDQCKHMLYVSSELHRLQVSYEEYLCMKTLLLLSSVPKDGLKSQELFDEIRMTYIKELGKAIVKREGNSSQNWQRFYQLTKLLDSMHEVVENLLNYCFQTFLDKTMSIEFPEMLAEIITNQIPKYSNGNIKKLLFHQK

Regarding `C=CC1=C(C(=O)O)N2C(=O)[C@@H](NC(=O)/C(=N/OCC(=O)O)c3csc(N)n3)[C@H]2SC1` (stereo in doubt), the Potency entry in assay [1], in [2], in assay [3], in assay [4], in [5] and in assay [6] was “inactive” in each case. For the same compound, the Potency result in assay [8], in assay [9], in assay [12], in assay [16], in assay [17] and in assay [18] was “inactive” in each case. Also, the call in assay [7], in [10], in assay [11], in assay [13], in assay [14] and in [15] was inactive.
As to `COC(=O)[C@H]1[C@H]2C[C@H]3c4[nH]c5ccccc5c4CCN3C[C@H]2CC[C@@H]1O`, the Potency entry in [1], in assay [2], in assay [3], in [4], in assay [5] and in assay [6] was “inactive” throughout. Further, the Potency result in assay [8], in assay [9], in assay [12], in assay [16], in assay [17] and in [18] was “inactive” throughout. Further, the compound was called inactive in [7], in [10], in [11], in assay [13], in assay [14] and in assay [15].
With `CC(C)[N+]1(C)[C@@H]2CC[C@H]1CC(OC(=O)C(CO)c1ccccc1)C2` (some centres not stated), the Potency result in [1], in assay [2], in assay [3], in assay [4], in assay [5] and in assay [6] was “inactive” throughout. Moreover, the Potency result in assay [8], in assay [9], in assay [12], in assay [16], in assay [17] and in assay [18] was “inactive” each time. Moreover, the Potency entry in assay [19] is “inactive”. Moreover, the compound was called inactive in [7], in [10], in [11], in [13], in assay [14] and in [15].
Consider `CO[C@H](C(=O)[C@@H](O)[C@@H](C)O)C1Cc2cc3cc(O[C@H]4C[C@@H](O[C@H]5C[C@@H](O)[C@H](O)[C@@H](C)O5)[C@@H](O)[C@@H](C)O4)c(C)c(O)c3c(O)c2C(=O)[C@H]1O[C@H]1C[C@@H](O[C@H]2C[C@@H](O[C@H]3C[C@](C)(O)[C@H](O)[C@@H](C)O3)[C@H](O)[C@@H](C)O2)[C@H](O)[C@@H](C)O1` (some centres not stated), for which the Potency was 42.2 nM (active) and 53.1 nM (active) in assay [1]; 27.8 µM (active) in [6]. Moreover, the Potency result in assay [2], in assay [3], in assay [4], in assay [5], in assay [8] and in assay [9] was “inactive” each time. Besides, the Potency result in assay [12], in [16], in assay [17] and in assay [18] was “inactive” in each case. The compound was called inactive in assay [7], in assay [10], in assay [11], in assay [13], in [14] and in assay [15].
In the case of `c1ccc2c(c1)OCC(CN1CCCCC1)O2` (configuration not stated), the Potency result in assay [1], in assay [2], in assay [3], in assay [4], in assay [5] and in assay [6] was “inactive” each time. The Potency result in [8], in [9], in assay [12], in assay [16], in assay [17] and in assay [18] was “inactive” each time. The call in [7], in [10], in [11], in [13], in assay [14] and in assay [15] was inactive.
With `NC[C@H]1O[C@H](O[C@H]2[C@H](O)[C@@H](O[C@H]3O[C@H](CO)[C@@H](O)[C@H](N)[C@H]3O)[C@H](N)C[C@@H]2N)[C@H](N)C[C@@H]1O`, the Potency result in assay [1], in [2], in assay [3], in assay [4], in assay [5] and in assay [6] was “inactive” each time. The Potency result in assay [8], in assay [9], in assay [12], in assay [16], in assay [17] and in assay [18] was “inactive” each time. Besides, the result in [7], in assay [10], in assay [11], in [13], in [14] and in assay [15] was inactive.
In the case of `N[C@H](C(=O)O)[C@@H]1CC(Cl)=NO1`, the figures for the Potency in assay [1] and in assay [3] were 2.98 µM (active) and 13.3 µM (active), respectively. In addition, the Potency entry in assay [2], in assay [4], in assay [5], in assay [6], in assay [8] and in [9] was “inactive” throughout. Further, the Potency result in assay [12], in assay [16], in assay [17] and in assay [18] was “inactive” throughout. The compound was classed as inactive in assay [7], in [10], in assay [11], in assay [13], in [14] and in [15].
